Source: PubChem
Compounds with a hit are over-represented: about 1.5% of the library has one in this group of screens.
RAD54 branch = inhibitors of human RAD54 branch migration; Q92698; 360,000 compounds, 0.14% hits; inhibition, % at 10.4 µM; RAD54 Holliday junction branch migration, FAM/BHQ fluorescence;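 active = mean normalized replicate activity at least 40 and at least half of replicates scoring 40 or more; inconclusive = only one of the two criteria met; inactive = mean below 40 and under half of replicates reaching 40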;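 note: inhibitors cause a drop in the FAM fluorescence signal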
Target sequence (Q92698 whole entry, looked up): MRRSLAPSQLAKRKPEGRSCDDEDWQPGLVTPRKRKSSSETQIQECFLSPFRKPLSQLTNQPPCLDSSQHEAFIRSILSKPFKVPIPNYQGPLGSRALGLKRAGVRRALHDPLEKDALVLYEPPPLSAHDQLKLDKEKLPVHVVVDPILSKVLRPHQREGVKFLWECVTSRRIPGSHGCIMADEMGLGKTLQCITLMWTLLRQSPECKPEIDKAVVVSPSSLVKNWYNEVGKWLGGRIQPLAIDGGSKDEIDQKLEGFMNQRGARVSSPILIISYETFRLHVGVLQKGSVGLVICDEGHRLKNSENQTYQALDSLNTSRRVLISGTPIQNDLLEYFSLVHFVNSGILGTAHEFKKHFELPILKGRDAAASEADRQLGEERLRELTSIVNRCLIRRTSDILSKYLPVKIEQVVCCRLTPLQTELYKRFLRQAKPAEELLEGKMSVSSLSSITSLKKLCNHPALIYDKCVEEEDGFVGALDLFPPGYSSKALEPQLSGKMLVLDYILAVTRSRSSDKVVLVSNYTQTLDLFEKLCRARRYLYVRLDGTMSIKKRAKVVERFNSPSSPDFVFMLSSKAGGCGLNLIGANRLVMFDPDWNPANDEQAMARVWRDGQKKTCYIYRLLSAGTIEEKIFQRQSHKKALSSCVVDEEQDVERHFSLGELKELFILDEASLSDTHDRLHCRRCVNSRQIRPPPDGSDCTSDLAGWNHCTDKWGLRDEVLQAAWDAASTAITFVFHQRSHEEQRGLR
NRP1-CendR mod = alters CendR peptide binding to human NRP-1; inhibition, % at 25 µM; FAM-RPARPAR peptide binding to NRP-1, fluorescence polarization; 360,000 compounds, 0.85% hits; O14786; AID 602438;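 active = inhibition or corrected inhibition above about 18%, plus a signal ratio from 0.5 to 1.5, limit read from the data, passing the limit was not always enough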
miR-122 sensor = miR-122 inhibition in Huh7 cells. Huh7 miR-122 Renilla luciferase sensor, 48 h; neutral wells = 0, positive control = 100. 340,000 compounds, 0.3% hits. activation (reporter increase), % at 12.5 µM;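 active = mean replicate activation score at least 90 and every replicate individually at or above 90; inconclusive = only one of the two criteria met; inactive = neither criterion met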;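 note: higher luciferase means less miR-122 activity so hits act as miR-122 inhibitors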
N-glyco inh = N-linked glycosylation inhibition. D54 ERlucT glycosylation luciferase reporter, 24 h; percent of 100 nM tunicamycin response. 360,000 compounds, 0.23% hits. reporter increase, % at 12.5 µM. AID 588692;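 active = mean luciferase reporter signal, scaled so untreated is 0 and the glycosylation-blocking control 100, at or above a set limit in every replicate; inconclusive = mean reaches the limit but not every replicate does; inactive = mean below the limit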;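 note: luciferase carries N-glycosylation sites so blocking glycosylation raises the light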
RAD52 inh = blocks human RAD52 DNA annealing. 360,000 compounds, 0.46% hits. inhibition, % at 18.7 µM. P43351. recombinant RAD52 DNA annealing, FRET fluorescence;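 active = every replicate showing at least 50% inhibition; inconclusive = mean inhibition at least 50% but not in every replicate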
DNA FID counter = displaces DNA intercalator in HCV helicase counter-screen; DNA fluorescent intercalator displacement, fluorescence; inhibition, % at 7.9 µM; 290,000 compounds, 0.17% hits; in the data active = inhibition above about 37%;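 note: higher means more ethidium bromide displaced from hairpin DNA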
DNA binding = DNA binding artifact in Rad54 counter-screen. shares compounds with RAD54 branch. Acridine orange-DNA displacement, fluorescence polarization, 20 min. AC50, µM (titrated, usually from 35 µM). 460 compounds, 8% hits;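 active = signal drop giving an AC50 within twice the top valid tested concentration of each sample, actives reach about 35 µM in these data; inactive = activity opposite to expected, plus the rest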;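 note: polarization loss reports compound binding to salmon sperm DNA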
RAD52 DNA ctr = DNA binding artifact in RAD52 counter-screen; shares compounds with RAD52 inh; Salmon sperm DNA/acridine orange FP displacement; AC50, µM; 1,000 compounds, 8% hits;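 active = fitted half-maximal concentration for signal loss at or below twice the highest dose tested, in every separate run, actives reach about 64 µM in these data; inconclusive = runs disagree, or flat partial signal loss, or poor fit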
Hits are given with their value; – = inactive; ? = inconclusive; · = no result shown.

SMILES	RAD54 branch	NRP1-CendR mod	miR-122 sensor	N-glyco inh	RAD52 inh	DNA FID counter	DNA binding	RAD52 DNA ctr
N=c1c(C(=O)NCCN2CCOCC2)cc2c(=O)n3ccccc3nc2n1CCc1ccccc1	63	–	–	–	57	–	–	–
CN(C)CCCN(C(=O)CCOc1ccccc1)c1nc2ccc(F)cc2s1	65	–	·	–	89	–	–	–
C[C@@H]1CN([C@@H](C)CO)C(=O)c2cc(NC(=O)C3CCCCC3)ccc2O[C@H]1CN(C)C(=O)Nc1ccccc1	–	·	–	·	–	·	·	·
CCCCN(CC)CCCNC(=O)c1cc2c(-c3ccc(OC)c(OC)c3)nn(C)c2s1	91	–	–	–	94	–	–	–
C[C@@H]1CN([C@@H](C)CO)C(=O)Cc2cc(NC(=O)Cc3cn(C)c4ccccc34)ccc2O[C@H]1CN(C)S(=O)(=O)c1cn(C)cn1	–	·	–	·	–	·	·	·
O=C(C1CCC1)N1C[C@@H]2N[C@H](C1)C2c1ccc(-c2cccc(F)c2)cc1 (some centres not stated)	·	·	·	·	–	·	·	·
O=C(C[C@H]1CC[C@H]2[C@@H](COC[C@@H](O)CN2Cc2cccc(-c3ccncc3)c2)O1)N1CCOCC1	–	·	–	·	–	·	·	·
Cc1ccc2nc3c(c(Nc4ccc(O)cc4)c2c1)CCC3	67	–	·	–	–	–	–	–
CN(C)CCCNc1nc2cc(-c3cccc(Cl)c3)sc2c(=O)n1C	50	–	–	–	89	·	–	–
O=S(=O)(Nc1ccc(NS(=O)(=O)c2ccccc2)cc1)c1ccccc1	·	–	·	–	–	·	·	·
C[C@H](CO)N1C[C@H](C)[C@H](CN(C)Cc2ccccc2)Oc2ncc(-c3cccnc3)cc2C1=O	·	·	–	·	·	·	·	·
CCN1CCN(c2cc(C)c3cc(NC(=S)N4CCCC(C)C4)ccc3n2)CC1 (configuration not stated)	63	–	–	–	52	–	–	–
CCCC#Cc1cnc2c(c1)C(=O)N([C@@H](C)CO)C[C@@H](C)[C@@H](CN(C)C(=O)c1cnccn1)O2	–	·	–	·	–	·	·	·
COc1cccc(-c2cc3nc(NCc4cccnc4)n(C)c(=O)c3s2)c1	–	–	–	–	–	·	·	·
O=C(C[C@@H]1C=C[C@@H](NC(=O)c2ccncc2)[C@H](CO)O1)NCc1ccncn1	·	·	·	·	–	·	·	·
CCN1CCN(c2cc(C)c3cc(NC(=S)N4CC(C)CC(C)C4)ccc3n2)CC1 (configuration not stated)	?	–	–	–	52	–	–	–
COc1cc(-c2cnc3c(NC=O)cc(-c4cccc(C(=O)NCCN(C)C)c4)cn23)cc(OC)c1OC	101	–	·	–	93	·	–	–
COc1ccccc1C#Cc1ccc([C@H]2[C@@H](C#N)N(C(=O)C3CCCC3)[C@H]2CO)cc1	·	·	·	·	–	·	·	·
Cc1cccn2c(=O)c3cc(C(=O)NCCN4CCOCC4)c(=N)n(CCN4CCOCC4)c3nc12	51	–	–	–	69	–	–	–
O=S(=O)(C(=CNc1ccccc1)S(=O)(=O)c1ccccc1)c1ccccc1	·	–	·	–	·	–	·	·
Cc1ccc(-c2nc(C(=O)NCCCN(C)C)cc3c2[nH]c2ccccc23)cc1	105	–	–	46	93	–	–	?
CCN(CC)CCCNC(=O)c1cc2c(-c3cccc(OC)c3)nn(C)c2s1	73	–	·	–	92	–	–	–
C[C@@H]1CCCCO[C@H](CN(C)Cc2ccc(C(F)(F)F)cc2)[C@H](C)CN([C@@H](C)CO)C(=O)c2cc(NC(=O)CCCN(C)C)ccc2O1	–	·	–	·	–	·	·	·
COc1cccc(C#Cc2cnc3c(c2)C(=O)N([C@@H](C)CO)C[C@@H](C)[C@@H](CN(C)C(=O)C2CCC2)O3)c1	–	·	–	·	–	·	·	·
O=S(=O)(NC1CCCCCC1)c1cccc(Cl)c1	–	–	·	–	–	·	·	·
SMILES	RAD54 branch	NRP1-CendR mod	miR-122 sensor	N-glyco inh	RAD52 inh	DNA FID counter	DNA binding	RAD52 DNA ctr
O=C(CC1CC1)N[C@H]1C[C@@H]2O[C@@H](CO)CC[C@@H]2O[C@@H]1CCc1ccc(C#Cc2ccccc2)cc1	·	·	·	·	–	·	·	·
C[C@@H]1CCCCO[C@@H](CN(C)C(=O)NC2CCCCC2)[C@@H](C)CN([C@@H](C)CO)C(=O)c2cc(NC(=O)Nc3ccccc3)ccc2O1	–	·	–	·	–	·	·	·
O=C(Nc1ccc(F)cc1)N1CC(=O)N2[C@H](CO)[C@@H](c3ccc(-c4cccc(F)c4)cc3)[C@H]2C1	·	·	·	·	–	·	·	·
Cc1ccccc1-c1cnc(C(O)c2ccc(F)cc2C)[nH]1 (configuration not stated)	–	–	–	–	–	·	·	·
Cc1cccn2c(=O)c3cc(C(=O)NC4CCCC4)c(=N)n(CCCN4CCOCC4)c3nc12	77	–	–	–	68	41	–	–
CCN1CCN(C(=S)Nc2ccc3nc(N4CCN(C)CC4)cc(C)c3c2)CC1	56	–	–	–	89	–	–	–
COc1ccc(-c2cc(NC=O)c3ncc(-c4cccc(C(=O)NCCN(C)C)c4)n3c2)cn1	95	–	–	–	81	·	–	–
CC1CCCN(CCCNC(=O)c2cc3c(Cl)nc4ccccc4c3s2)C1 (configuration not stated)	92	–	–	?	67	–	–	39µM
O=C(c1ccc2c(c1)OCO2)N1C[C@@H]2N[C@H](C1)C2c1ccc(-c2cccnc2)cc1 (some centres not stated)	·	·	·	·	–	·	·	·
CCOc1cc(S(=O)(=O)NCCc2ccc(OC)c(OC)c2)c(OCC)cc1-n1cnnn1	–	–	–	–	·	–	·	·
C[C@@H](O)C#Cc1cnc2c(c1)C(=O)N([C@@H](C)CO)C[C@H](C)[C@H](CN(C)CC1CC1)O2	·	·	–	·	·	·	·	·
Cc1ccsc1-c1cc2nc(NCCCN(C)C)n(C)c(=O)c2s1	?	–	–	–	58	·	–	–
C[C@H]1CN([C@@H](C)CO)C(=O)c2cc(NC(=O)Cc3cn(C)c4ccccc34)ccc2O[C@H]1CN(C)S(C)(=O)=O	–	·	–	·	–	·	·	·
CO[C@@H]1CN(C)C(=O)c2cc(NS(C)(=O)=O)ccc2OC[C@@H](C)N(C)C[C@@H]1C	–	·	·	·	–	·	·	·
CCN1CCN(c2cc(C)c3cc(NC(=S)N4CCCCC4)ccc3n2)CC1	?	–	–	–	85	–	–	–
COc1ccc(-c2cc3nc(NCCCN(C)C)n(C)c(=O)c3s2)cc1OC	69	–	–	–	84	·	–	–
CCNC(=O)C1(C)CCN(Cc2ccc(C(F)(F)F)cc2)C1 (configuration not stated)	–	–	–	–	–	·	·	·
COc1cccc(-c2nn(C)c3sc(C(=O)NCCCN(C)Cc4ccccc4)cc23)c1	–	–	–	–	–	–	·	·
Cc1ccc(C)c(S(=O)(=O)Nc2ccc3[nH]c(=O)[nH]c3c2)c1	–	–	·	–	–	–	·	·
